The source of these data is PubChem BioAssay (NCATS).

Results filed as inconclusive are left out. Calls of active or inactive are those of the source. Calls come from the whole dose curve; as a rule, active = well fitted inhibition curve with a large enough effect; inconclusive = small, poorly fitted or top-dose-only effect; inactive = flat fitted curve, though single readings scatter.

Assay in all cases: qHTS profiling for inhibitors of Plasmodium falciparum proliferation (AID 504749); note: nearly all actives have a fitted effect of over 60% in size
Conditions in all cases: P. falciparum in erythrocytes, SYBR Green DNA, 72 h; series mostly up to 28.7 µM
On the technique in general: In qHTS, concentration-response curves come from the screen itself.

In one assay the test system is N140. In outline: (§1)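 P. falciparum-infected erythrocytes (0.3% parasitemia, 2.5% hematocrit) incubated with compound 72 h at 37 C, 5% CO2. Parasite DNA detected by SYBR Green after lysis, overnight at room temperature; normalised to 0.29 uM artemisinin and DMSO.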
The subject of a further assay is P93_24. In outline:
as §1

The test system of a further assay is P94_40. In outline: as §1
The subject of a further assay is PAD. In outline:
as §1

In another assay the test system is PC15. In outline: as §1
Another assay has as its system PC26. In outline: as §1
In the next assay the test system is PC49. The method in brief:
as §1

A further assay concerns SC27B. The method in brief: as §1
The subject of a further assay is TAB109. In outline:
as §1

In the next assay the test system is TAB113. In outline:
as §1
Potency is the fitted concentration of half-maximal effect.

Take `CC(C)(C)CC(C)(C)c1ccc(O)c(Cc2ccc(Cl)cc2Cl)c1`: the Potency was 0.794 µM (active) with N140; 1.26 µM (active) in the assay with P93_24; 1 µM (active) with P94_40; 1 µM (active) in the assay on PAD; 2.24 µM (active) with PC15; 1.51 µM (active) in the assay with PC26. Also, the Potency was 1.78 µM (active) in the assay with PC49, 1.26 µM (active) with SC27B, 2 µM (active) with TAB109 and 1.12 µM (active) in the assay on TAB113.
For `N[C@H](Cc1c[nH]c2ccccc12)C(=O)O`, the Potency entry in the assay with N140, in the assay on P93_24, in the assay with P94_40, in the assay on PAD, in the assay on PC15 and with PC26 was “inactive” throughout. For the same compound, the Potency result in the assay with PC49, with SC27B, in the assay on TAB109 and in the assay with TAB113 was “inactive” in each case.
In the case of `Cc1cccn2c(=O)c(-c3nnn[nH]3)cnc12`, the Potency result in the assay on N140, in the assay on P93_24, with P94_40, in the assay with PAD, in the assay with PC15 and in the assay on PC26 was “inactive” throughout. Also, the Potency entry in the assay with PC49, in the assay with SC27B, in the assay on TAB109 and with TAB113 was “inactive” throughout.
Consider `COc1c2occc2c(OC)c2c(=O)cc(C)oc12`, for which the Potency result with N140, with P93_24, with P94_40, with PAD, in the assay with PC15 and in the assay on PC26 was “inactive” in each case. The Potency result with PC49, in the assay with SC27B, in the assay on TAB109 and with TAB113 was “inactive” each time.
Consider `NC(CO)(CO)CO`, for which the Potency result in the assay with N140, in the assay on P93_24, in the assay with P94_40, in the assay on PAD, in the assay on PC15 and in the assay on PC26 was “inactive” in each case. In addition, the Potency entry in the assay with PC49, with SC27B, in the assay on TAB109 and in the assay with TAB113 was “inactive” in each case.
`CNCCC=C1c2ccccc2CCc2ccccc21`: in the assay with N140, the Potency is 7.08 µM (active).
As to `C[C@@H]1C(=O)NC2=Nc3cccc(Cl)c3CN21`, the Potency result with N140, in the assay on P93_24, in the assay on P94_40, with PAD, in the assay with PC15 and in the assay with PC26 was “inactive” each time. Besides, the Potency entry in the assay with PC49, with SC27B and in the assay on TAB109 was “inactive” each time.
As to `C1CCc2nnnn2CC1`, the Potency entry in the assay on N140, with P93_24, in the assay on P94_40, with PAD, with PC15 and in the assay on PC26 was “inactive” throughout. Moreover, the Potency result with PC49, with SC27B, in the assay on TAB109 and with TAB113 was “inactive” in each case.
As for `Nc1ccc(/C=C/c2ccc(N)cc2S(=O)(=O)O)c(S(=O)(=O)O)c1`, the Potency entry with N140, in the assay with P93_24, in the assay with P94_40, with PAD, in the assay on PC15 and in the assay on PC26 was “inactive” each time. Moreover, the Potency entry with PC49, in the assay with SC27B and in the assay on TAB109 was “inactive” in each case.
Turning to `COc1ccc(CCN2CCC(Nc3nc4ccccc4n3Cc3ccc(F)cc3)CC2)cc1`, the Potency in the assay with N140 is 3.55 µM (active); with P93_24, 2.82 µM (active); with P94_40, 3.16 µM (active); in the assay with PAD it was 3.98 µM (active); with PC15, 6.31 µM (active); in the assay on PC26, 6.75 µM (active). For the same compound, the Potency in the assay with PC49 was 4.47 µM (active); in the assay with SC27B it was 3.98 µM (active); with TAB109, 2.51 µM (active); in the assay on TAB113, 3.98 µM (active).
For the compound `Oc1ccc(Cl)c2cccnc12`, the Potency result in the assay on N140, with P93_24, in the assay on P94_40, with PAD, in the assay with PC15 and in the assay with PC26 was “inactive” in each case. Moreover, the Potency result in the assay with PC49, in the assay with SC27B, in the assay on TAB109 and with TAB113 was “inactive” throughout.
Regarding `C[C@H]1[C@H](NC(=O)/C(=N/OC(C)(C)C(=O)O)c2csc(N)n2)C(=O)N1S(=O)(=O)O` (stereo in doubt), the Potency result in the assay on N140, in the assay on P93_24, in the assay on P94_40, with PAD, with PC15 and in the assay on PC26 was “inactive” in each case. Also, the Potency entry in the assay on PC49, in the assay with SC27B, in the assay with TAB109 and with TAB113 was “inactive” throughout.
`CCCCC(CC)CN=C(N)NC(N)=NCCCCCCN=C(N)NC(N)=NCC(CC)CCCC` (stereo not drawn): the Potency in the assay on N140 is 1 µM (active); in the assay on P93_24 it was 1.78 µM (active); in the assay with P94_40, 1.26 µM (active); with PAD, 0.891 µM (active); with PC15, 2.82 µM (active); in the assay with PC26, 1.51 µM (active). Besides, the Potency is 2.24 µM (active) with PC49, 2 µM (active) with SC27B, 1.12 µM (active) in the assay on TAB109 and 1.78 µM (active) in the assay with TAB113.
With `CCCCOc1cc(C(=O)NCCN(CC)CC)c2ccccc2n1`, the Potency result in the assay with N140, in the assay on P93_24, in the assay on P94_40, in the assay on PAD, in the assay with PC15 and in the assay with PC26 was “inactive” throughout. Also, the Potency entry in the assay on PC49, in the assay on SC27B, in the assay on TAB109 and in the assay on TAB113 was “inactive” throughout.
For `CCOC(=O)n1ccn(C)c1=S`, the Potency entry in the assay on N140, in the assay with P93_24, in the assay on P94_40, in the assay on PAD, with PC15 and in the assay on PC26 was “inactive” in each case. For the same compound, the Potency result in the assay on PC49, with SC27B, in the assay on TAB109 and in the assay on TAB113 was “inactive” each time.
Consider `COC1=CC(=O)C[C@@H](C)[C@]12Oc1c(Cl)c(OC)cc(OC)c1C2=O`, for which the Potency entry with N140, in the assay with P93_24, in the assay with P94_40, with PAD, in the assay with PC15 and with PC26 was “inactive” throughout. Also, the Potency result in the assay on PC49, in the assay on SC27B, in the assay with TAB109 and in the assay with TAB113 was “inactive” throughout.
With `CCCN1CCCC[C@H]1C(=O)Nc1c(C)cccc1C`, the Potency result in the assay with N140, with P93_24, in the assay with P94_40, in the assay on PAD, in the assay on PC15 and in the assay on PC26 was “inactive” each time. Moreover, the Potency result with PC49, in the assay with SC27B, in the assay with TAB109 and with TAB113 was “inactive” in each case.
Regarding `C[C@]12CCC(=O)C=C1CC[C@H]1[C@@H]3CC[C@](O)(C(=O)CO)[C@@]3(C)C[C@H](O)[C@@]12F`, the Potency result with N140, in the assay with P93_24, in the assay on P94_40, in the assay with PAD, with PC15 and in the assay on PC26 was “inactive” each time. Besides, the Potency entry with PC49, with SC27B and in the assay on TAB109 was “inactive” each time.
As to `O=C1c2ccccc2C(=O)C1c1ccccc1`, the Potency result with N140, with P93_24, with P94_40, in the assay on PAD, in the assay on PC15 and with PC26 was “inactive” each time. For the same compound, the Potency entry in the assay with PC49, in the assay on SC27B, in the assay with TAB109 and with TAB113 was “inactive” each time.
Take `CC(=O)Oc1ccc(C(=C2CCCCC2)c2ccc(OC(C)=O)cc2)cc1`: the Potency entry in the assay with N140, with P93_24, in the assay with P94_40, in the assay with PAD, in the assay on PC15 and in the assay with PC26 was “inactive” each time. Further, the Potency result in the assay on PC49, in the assay with SC27B, in the assay with TAB109 and with TAB113 was “inactive” throughout.
Turning to `CCCCCCC[N+](CC)(CC)CCCCc1ccc(Cl)cc1`, the Potency was 2.51 µM (active) with N140; 2.24 µM (active) in the assay on P93_24; 2 µM (active) with P94_40; 3.98 µM (active) with PAD; 1.58 µM (active) in the assay with PC15; 2.03 µM (active) in the assay on PC26. Further, the Potency is 3.16 µM (active) in the assay with PC49, 2.82 µM (active) in the assay on SC27B, 2 µM (active) in the assay on TAB109 and 2.24 µM (active) in the assay on TAB113.
In the case of `CC(C)COC(=O)OCN1C(=O)CN(CCN2CC(=O)N(COC(=O)OCC(C)C)C(=O)C2)CC1=O`, the Potency result with N140, with P93_24, in the assay with P94_40, in the assay with PAD, with PC15 and with PC26 was “inactive” throughout. The Potency entry in the assay with PC49, in the assay on SC27B, with TAB109 and in the assay with TAB113 was “inactive” throughout.
As for `CC(=O)OCC(=O)NCCCOc1cccc(CN2CCCCC2)c1`, the Potency entry with N140, in the assay on P93_24, with P94_40, in the assay on PAD, in the assay on PC15 and in the assay with PC26 was “inactive” in each case. For the same compound, the Potency result in the assay with PC49, with SC27B, in the assay with TAB109 and in the assay with TAB113 was “inactive” each time.
